The values that follow come from PubChem BioAssay (NCI).

This is part of a sample that, as a whole, favours compounds with a hit. Of some 83,000 tested, about 20% had one in any assay.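 Activity criterion: percent growth below 10, measured after cells in 96-well plates were exposed to a single compound concentration for 48 hours.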 Values without a mark were called inactive. Active and inactive are the calls of the source.

For this experiment, the system named is DU-145 prostate. Briefly: NCI-60 one-dose screen, 48 h (100 = growth as untreated, 0 = no growth, -100 = all killed). The following applies: 10 µM unless noted.
Consider `O=C1/C(=C/c2ccccc2)SC(=Nc2ccccc2)N1Nc1ccccc1`, for which the growth is 22%.

Consider `COc1cnc2c(c1)C(=O)c1c-2n(CCCNC(C)C)c(=O)c2cc(Cl)ccc12`, for which the growth was -78.4% (active).

Consider `CCSCC1CC(O)(c2ccccc2)C(c2ccccc2)C(c2ccc(F)cc2)O1` (centres undefined), for which the growth was 3.1% (active).

In the case of `CN1C(=O)C(C2=NNC(c3ccccc3C(=O)O)C2)C(=O)N(C)C1=O` (centres undefined), the growth was 113%.

For the compound `NC(N)=NC1CCCCC1`, the growth was 22.3%.

On to `COc1ccc(C(=O)OC2C(OC3C(O)COC(O[C@H]4C[C@H]5[C@@H]6CC=C7C[C@@H](O)CC[C@]7(C)[C@H]6CC[C@]5(C)[C@H]4[C@H](C)C(=O)CCC(C)C)C3OC(C)=O)OCC(O)C2O)cc1` (some centres undefined), for which the growth was 28.5%.

For the compound `CC(C)(C)c1ccc(OC(=O)Nc2ccccc2)cc1`, the growth was 107%.

For `CN1C2CCC1/C(=C\c1ccc(F)cc1)C(=O)/C2=C/c1ccc(F)cc1`, the growth is 9.38% (active).

Take `CCCCOC(=O)c1cc(O)c(O)c(O)c1`: the growth was 74%.

For `CCOC(=O)C1OC2(CCCC2)OC1C(=O)OCC` (centres undefined), the growth is 125%.

For `O=C(Nc1cccc(-n2ccc3c(NC(=O)c4ccccc4)nccc32)c1)c1ccc(N2CCOCC2)c(C(F)(F)F)c1`, the growth is 18.7%.

As for `CCN(CC)CCCC(C)Nc1c(-c2ccccc2)cnc2cc(Cl)ccc12` (centres undefined), the growth was 87.5%.

`O=C1C=CN2C(=O)CC=CC2[C@@H]1O` (some centres undefined): the growth is 118%.

Take `CC(=O)O[C@@H]1CC2C(C)(C)CCCC2(C)C2=C1C(=O)C(C(C)C)=CC2=O` (some centres undefined): the growth is -19.2% (active).

For `O=C(Nc1ccc(-n2ccc3c(NC(=O)c4ccccc4)nccc32)cc1)c1ccc(N2CCOCC2)c(C(F)(F)F)c1`, the growth was 38.9%.

Turning to `COc1cc(/C=C/c2cc(/C=C/c3ccc(O)c(OC)c3)n(C(=O)Nc3ccc(F)c(Cl)c3)n2)ccc1O`, the growth is -11.8% (active).

With `COc1cc(OC)c2sc(-c3ccc(-n4cncc4-c4ccc(OC)c(N)c4)cc3)nc2c1`, the growth is 93.5%.

As for `COc1ccc(C2=NNC(c3ccc(Oc4nc5c(c(=O)n(C)c(=O)n5C)n4C)c(OC)c3)C2)cc1` (centres undefined), the growth was 109%.

For the compound `NS(=O)(=O)c1ccc(CCn2c(SCC(=O)N/N=C/c3cccnc3)nc3ccccc3c2=O)cc1`, the growth was 98.9%.

For `O=C(NNC(=O)c1cccc(Cl)c1)c1ccccc1`, the growth was 110%.

For the compound `N=c1nc(N2CCCCC2)cc(N)n1O`, the growth was 114%.

Take `Cc1ccc(C)c(NC(=O)c2sc3c(=O)[nH]cnc3c2C)c1`: the growth is 108%.

Consider `C=CCOC(=O)C1=C(C)NC2=C(C(=O)CCC2)C1c1ccc(F)cc1` (centres undefined), for which the growth is 113%.

With `COc1ccc(-c2cnc(-c3ccncc3-c3cccc(OC)c3)o2)cc1`, the growth was 0.973% (active).

Regarding `O=C(Nc1ccncc1)C(=O)c1cn(S(=O)(=O)c2cccc(Cl)c2F)c2ccccc12`, the growth is 96.9%.

As to `Cc1ccccc1Nc1n[nH]c(Cc2ccccc2)n1`, the growth is 103%.

Turning to `Oc1ccccc1-c1nnc(COc2ccc(Cl)cc2Cl)o1`, the growth was 48.1%.

Regarding `CS(=O)(=O)c1ccc(C(=O)N/N=C/c2ccccc2O)cc1`, the growth was 40.4%.

For the compound `CCCCCCCCCCCCCCCCCC(=O)OCCCCCCCCCCCCC`, the growth is 117%.

Consider `COc1cc(C2CC(c3ccc(C)cc3)=NN2C=O)ccc1Oc1nc2c(c(=O)n(C)c(=O)n2C)n1C` (centres undefined), for which the growth is 64.5%.

Take `COc1cc(C2CC(c3ccccc3)=NN2C=O)ccc1Oc1ccnc2cc(Cl)ccc12` (centres undefined): the growth was 77.9%.

In the case of `NC(N)=N/N=C/c1ccc(Cl)cc1`, the growth was 73.8%.

Take `O=c1c2cc(Cl)ccc2oc2ccc(OCCCCCN3CCCCC3)cc12`: the growth was 74.6%.

For the compound `COc1cc(Cl)cc(-c2nn(C(=O)NCCN3CCOCC3)cc2-c2ccncc2)c1`, the growth is 86.1%.

For the compound `COc1ccc2nc3ccccc3c(NCc3ccc(Cl)cc3)c2c1`, the growth is 21.5%.

On to `CN1C(=O)N(C)C2C1NN=c1s/c(=C\c3ccc(C(F)(F)F)cc3)c(=O)n12` (centres undefined), for which the growth was 9.33% (active).

Turning to `C=C1C(=O)O[C@H]2[C@H]1CC/C(COC(=O)NCc1cn(C)c3ccccc13)=C\CC[C@@]1(C)O[C@@H]21`, the growth is -42.6% (active).

On to `c1csc(-c2cnc3nonc3n2)c1`, for which the growth was 108%.

Regarding `Nc1nc(NC2CC2)cc(-c2cccc(Cl)c2Cl)n1`, the growth is 78.3%.
